# Bioassay records (PubChem)
# Only some compounds are listed: those with a hit (about 6.7% of all), similar ones and a draw of the others.
# T cruzi growth-1 = inhibitors of T. cruzi proliferation | T. cruzi beta-gal in NIH3T3, GalScreen luminescence, 90 h | inhibition, % at 8.34 µM | hit rate 5.9% among 77,000;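 active = mean inhibition above about 93%, with at least 55% of replicates each passing it, limit read from the data, passing the limit was not always enough; inconclusive = only one of those two conditions holds; inactive = neither condition holds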
# C diff growth = inhibitors of Clostridium difficile growth. growth activity, negative = inhibition, % at 16 µg/mL (by protocol). hit rate 0.25% among 86,000. Clostridium difficile clinical isolate growth, OD600, 24 h; stronger effect = lower value;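 active = mean growth activity at or below -80% and every replicate also at or below -80%; inconclusive = mean at or below -80% but some replicate above -80%; inactive = mean growth activity above -80%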;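 note: 0% = DMSO wells and -100% = levofloxacin 16 µg/mL wells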
# Pf Dd2 growth = inhibitors of Plasmodium falciparum Dd2 growth; P. falciparum Dd2 growth, SYBR Green, 72 h; stronger effect = lower value; activity change, % at 10 µM; hit rate 2.3% among 94,000; AID 1159554; in the data active = activity change below about -80%; inconclusive = no clear call, values can overlap the other calls
# T cruzi growth-2 = blocks T. cruzi growth in NIH3T3 host cells; shares compounds with T cruzi growth-1; T. cruzi beta-gal in NIH3T3, GalScreen luminescence, 90 h; inhibition, % at 8.35 µM; hit rate 72% among 5,600;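 active = mean replicate inhibition above about 95% and at least 55% of replicates individually reaching it, limit read from the data; inconclusive = only one of the two criteria is met; inactive = neither criterion is met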
# T cruzi growth-3 = blocks T. cruzi growth in NIH3T3 host cells; shares compounds with T cruzi growth-1; T. cruzi beta-gal in NIH3T3, GalScreen luminescence, 90 h; inhibition, % at 2.09 µM; hit rate 21% among 5,600; AID 651740;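 active = mean inhibition above about 95%, with at least 55% of replicates also reaching it, limit read from the data; inconclusive = meets just one of the two conditions; inactive = meets neither condition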;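 note: plate controls were neutral control median for no effect and positive control median for full effect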
# 3T3 cytotox = NIH/3T3 (mouse) viability loss; shares compounds with T cruzi growth-1; NIH/3T3 viability, CellTiter-Glo ATP luminescence, 90 h; cytotoxicity (signal decrease), % at 8.35 µM; hit rate 14% among 5,600; AID 651742;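 active = mean signal decrease across replicates above about 35% based on untreated-well scatter, with enough replicates individually passing, limit read from the data; inconclusive = no rule stated though some were filed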;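 note: 0% = median of neutral control wells and 100% = median of positive control wells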
# NIH3T3 tox 2 = NIH/3T3 (mouse) viability loss | shares compounds with T cruzi growth-1 | hit rate 56% among 5,600 | AID 651744 | NIH/3T3 viability, CellTiter-Glo ATP luminescence, 90 h | inhibition, % at 24.9 µM;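 active = mean loss of cell viability signal at or above a set limit, and enough replicates individually reaching it; inconclusive = meets only the mean limit or only the replicate share; inactive = meets neither condition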;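 note: 0% = median of neutral control wells and 100% = median of positive control wells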
# An asterisk follows results filed as active; ? = inconclusive; . = not tested or not shown; ! = not active in a repeat.
SMILES,T cruzi growth-1,C diff growth,Pf Dd2 growth,T cruzi growth-2,T cruzi growth-3,3T3 cytotox,NIH3T3 tox 2
C[C@@H]1CCCCO[C@H](CN(C)S(=O)(=O)c2ccc(Cl)cc2)[C@H](C)CN([C@@H](C)CO)C(=O)c2cc(NC(=O)Nc3ccccc3)ccc2O1,88.2,.,?,.,.,.,.
O=C(C[C@H]1C=C[C@H](NC(=O)C2CCC2)[C@@H](CO)O1)NCc1ccccc1Cl,.,-0.6,3.3,.,.,.,.
C[C@H](CO)N1C[C@H](C)[C@H](CN(C)Cc2ccncc2)Oc2cc(C#CCN(C)C)ccc2S1(=O)=O,93.2,0.1,15.9,.,.,.,.
O=C(N[C@H]1CC[C@@H](CC(=O)N2CCCCC2)O[C@H]1CO)c1cccc(F)c1,64.1,2.0,0.5,.,.,.,.
O=C(C[C@H]1C[C@H]2c3cc(NC(=O)c4ccc5c(c4)OCO5)ccc3O[C@H]2[C@@H](CO)O1)NCc1ccc(Cl)cc1,1.4,3.4,-24.8,.,.,.,.
CCCNC(=O)N1C[C@@H](C)[C@H](OC)CN(C)C(=O)c2cc(NC(=O)CCC)ccc2OC[C@H]1C,46.4,.,-2.1,.,.,.,.
COCC(=O)Nc1ccc2c(c1)OC[C@@H](C)N(Cc1cccnc1)C[C@@H](C)[C@@H](OC)CN(C)C2=O,21.6,-1.0,2.8,.,.,.,.
CNC[C@@H]1Oc2c(NC(=O)c3cnccn3)cccc2C(=O)N([C@H](C)CO)C[C@@H]1C,-11.6,-5.1,19.5,.,.,.,.
C[C@@H]1CCCCO[C@@H](CN(C)S(=O)(=O)c2ccccc2)[C@H](C)CN([C@@H](C)CO)C(=O)c2cc(NC(=O)c3ccccc3)ccc2O1,-37.1,.,-37.9,.,.,.,.
O=C(C[C@@H]1C=C[C@@H](NC(=O)Nc2cc(F)ccc2F)[C@H](CO)O1)NCc1ccc2c(c1)OCO2,48.7,-1.0,2.0,.,.,.,.
C[C@H]1CN([C@@H](C)CO)C(=O)c2cc(-c3cccnc3)cnc2O[C@@H]1CN(C)Cc1ccc(Oc2ccccc2)cc1,?,-5.2,-52.2,106.8*,78.0,11.9,103.8*
CN1[C@@H]2Cn3c(ccc(-c4ccncc4)c3=O)[C@H]1[C@@H](C(=O)Nc1nccs1)[C@@H]2CO,0.9,-3.1,5.2,.,.,.,.
CCCC(=O)Nc1ccc2c(c1)C(=O)N(C)C[C@H](OC)[C@@H](C)CN(Cc1cncnc1)[C@H](C)CO2,-33.9,0.4,-46.1,.,.,.,.
N#C[C@@H]1[C@H](c2ccc(-c3cccc(F)c3)cc2)[C@@H](CO)N1c1nc(-c2ccccc2)cs1,.,-2.3,16.8,.,.,.,.
CC(C)NC(=O)N1[C@H](CO)[C@@H]2c3ccccc3N(C(=O)c3ccncc3)C[C@@H]21,-25.7,1.0,-25.7,.,.,.,.
C[C@H](CO)N1C[C@H](C)[C@H](CN(C)Cc2ccccc2F)Oc2ncc(/C=C/c3ccccc3)cc2C1=O,95.5*,24.9,-39.3,107.2*,77.3,17.2,60.0*
CCCNC(=O)N1C[C@H](C)[C@H](OC)CN(C)C(=O)c2cc(NC(=O)CC)ccc2OC[C@@H]1C,41.5,.,2.6,.,.,.,.
COCC#Cc1ccc([C@@H]2[C@H]3CN(C(=O)CN(C)C)CCCCN3[C@H]2CO)cc1,109.1*,-2.0,6.0,?,13.3,-11.9,6.1
CNC(=O)C[C@H]1CC[C@@H]2[C@H](COc3ccc(NC(=O)c4ccccc4Cl)cc3C(=O)N2C)O1,1.2,0.1,-3.3,.,.,.,.
CC(C)CC#Cc1ccc2c(c1)O[C@@H](CN(C)S(=O)(=O)c1cccc(F)c1)[C@@H](C)CN([C@@H](C)CO)S2(=O)=O,120.9*,-1.0,-24.1,90.6,112.1*,25.9,105.0*
CNC(=O)C[C@H]1CC[C@H]2[C@@H](COc3ccc(NS(=O)(=O)c4cccc(F)c4)cc3C(=O)N2C)O1,-18.8,-3.4,17.1,.,.,.,.
Cc1ccccc1-c1ccc([C@H]2[C@H]3CN(C(=O)NC4CCCC4)CCCCN3[C@H]2CO)cc1,112.4*,10.1,-8.1,105.5*,52.7,-10.7,54.7*
C[C@@H]1CN([C@@H](C)CO)C(=O)c2cc(NC(=O)Nc3ccc4c(c3)OCO4)ccc2O[C@@H](C)CCCCO[C@@H]1CN(C)Cc1ccc(C(F)(F)F)cc1,94.0,.,-62.3,.,.,.,.
C[C@@H]1CN([C@H](C)CO)C(=O)c2cc(/C=C/c3ccccc3)cnc2O[C@H]1CN(C)Cc1ccccc1F,87.1*,20.5,-49.0,102.6*,?,10.0,103.1*
Cc1ccc(S(=O)(=O)N(C)C[C@H]2Oc3ccc(NS(=O)(=O)c4cccs4)cc3CC(=O)N([C@@H](C)CO)C[C@@H]2C)cc1,50.3,4.2,-20.8,.,.,.,.
SMILES,T cruzi growth-1,C diff growth,Pf Dd2 growth,T cruzi growth-2,T cruzi growth-3,3T3 cytotox,NIH3T3 tox 2
CN(C)CC(=O)N1[C@H](C#N)[C@@H](c2ccc(C#CC3CCCCC3)cc2)[C@H]1CO,109.1*,0.2,-20.8,106.9*,72.8,1.4,101.6*
CCCC#Cc1ccc(CC[C@H]2O[C@H]3CC[C@@H](CO)O[C@H]3C[C@@H]2n2cc(C(C)(C)O)nn2)cc1,.,-11.5,-1.8,.,.,.,.
O=C(C[C@@H]1CC[C@@H]2[C@H](COC[C@@H](O)CN2C(=O)Nc2cc(Cl)cc(Cl)c2)O1)N1CCCCC1,78.7,.,5.9,.,.,.,.
COc1cccc(S(=O)(=O)N[C@@H]2CC[C@@H](CCn3cc(-c4ccccn4)nn3)O[C@@H]2CO)c1,108.0*,7.5,-20.9,48.5,-10.4,12.6,22.6
O=C(Nc1ccccc1F)N[C@H]1CC[C@H](CCNC(=O)C2CCCC2)O[C@@H]1CO,.,-1.5,3.5,.,.,.,.
C[C@H](CO)N1C[C@H](C)[C@@H](CN(C)Cc2ccccc2)OCCCC[C@H](C)Oc2ccc(N(C)C)cc2C1=O,100.1*!,-2.6,-12.9,31.6,1.4,-8.9,-3.5
C[C@H]1CN([C@@H](C)CO)S(=O)(=O)c2ccc(-c3ccccc3)cc2O[C@@H]1CN(C)Cc1cccc(F)c1,119.5*,30.1,-73.3,89.1,108.1*,?,103.2*
CO[C@@H]1CN(C)C(=O)c2cc(NC(=O)NC(C)C)ccc2OC[C@H](C)N(Cc2ccccn2)C[C@@H]1C,24.9,.,3.4,.,.,.,.
COCC(=O)Nc1ccc2c(c1)[C@H]1C[C@H](CC(=O)O)O[C@H](CO)[C@H]1O2,.,-3.8,19.8,.,.,.,.
O=C(C[C@@H]1C[C@H]2c3cc(NC(=O)c4ccc5c(c4)OCO5)ccc3O[C@H]2[C@H](CO)O1)NCc1ccc(Oc2ccccc2)cc1,113.0*,-12.5,-29.0,103.4*,19.6,69.2*,51.0*
CCNC(=O)C[C@@H]1C=C[C@@H](NC(=O)C2CCC2)[C@H](CO)O1,.,-2.0,.,.,.,.,.
C[C@H]1CN([C@@H](C)CO)C(=O)c2c(c3ccccc3n2C)-c2ccccc2CO[C@@H]1CN(C)Cc1ccc(C(F)(F)F)cc1,.,37.0,-58.3,.,.,.,.
CC(C)CC#Cc1ccc2c(c1)O[C@H](CN(C)S(=O)(=O)c1ccc(F)cc1)[C@H](C)CN([C@@H](C)CO)S2(=O)=O,.,9.3,-76.9,.,.,.,.
